Most compounds without a hit are left out; they make up all but 21% or so of the library.
TDP1 cell noCPT – qHTS for Inhibitors of human tyrosyl-DNA phosphodiesterase 1 (TDP1): qHTS in cells in absence of CPT; AID 686978, 2013; DT40 Tdp1-/- hTDP1 cells, no CPT, ATP luminescence, 48 h; Potency, µM (series often up to 46.2 µM), without a hit: at the top dose activity change, negative = growth inhibition, most hits filed as inhibitors; 15% of 420,000 active; further: potency means the concentration at half of the fitted maximal effect; nearly all actives have a fitted effect of over 55% in size
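Growth kinetics read by CellTiter-Glo luminescence after ≥48 hr at 37 °C. Cells: DT40 Tdp1-/- stably carrying human TDP1, 400 per well, compound exposure in the absence of CPT (DMSO vehicle).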
IL-1B inflam inh – qHTS for Inhibitors of Inflammasome Signaling: IL-1-beta AlphaLISA Primary Screen | THP-1 LPS/ATP IL-1B secretion, AlphaLISA, 16 h; stronger effect = lower value | activity change, % at 57.5 µM | 4.7% of 360,000 active | AID 743279, 2014; in the data active means activity change below about -50%; inconclusive means mostly about -30% to -49%
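THP-1 cells pretreated 1 hr with compounds (up to 57.5 uM final), then stimulated with LPS (250 ng/mL final) plus ATP (1.25 mM final); secreted IL-1B measured by AlphaLISA after 16 hr, decreased signal indicating inhibition.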
DT40 TDP1 CPT – qHTS for Inhibitors of human tyrosyl-DNA phosphodiesterase 1 (TDP1): qHTS in cells in presence of CPT. Potency, µM (doses to about 46.2 µM), for inactives: top-dose activity change, negative = growth inhibition, usual class: inhibitors. chicken DT40 Tdp1-/-;hTDP1 cells + 20 nM CPT, ATP luminescence, 48 h. 12% of 420,000 active; further: potency means the concentration at half of the fitted maximal effect; nearly all actives have a fitted effect of over 55% in size
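Chicken DT40 Tdp1-/- cells complemented with human TDP1, 400 cells/well, exposed to compounds plus 20 nM camptothecin for at least 48 h at 37 C; viability read as ATP content by CellTiter-Glo luminescence.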
ELG1 DNA repair – qHTS screen for small molecules that inhibit ELG1-dependent DNA repair in human embryonic kidney (HEK293T) cells expressing luciferase-tagged ELG1; 2.3% of 330,000 active; AID 504467, 2011; Potency, µM (doses to about 46.1 µM), without a hit: top-dose activity change, negative = inhibition, usual class: inhibitors; HEK293T ELG1-luciferase reporter, luminescence, 16 h; DNA damage induced by 5-fluorouridine; further: potency means the concentration at half of the fitted maximal effect; nearly all actives have a fitted effect of over 55% in size
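Luminescence from the luciferase reporter, measured 30 min after ONE-Glo reagent at room temperature, was the read-out. Beforehand, 2,000 cells per well were exposed for 16 hr at 37 °C to 5-fluorouridine together with compound or vehicle.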
Gal4-VP16 FLuc – VP16 counterscreen qHTS for inhibitors of ROR gamma transcriptional activity; Drosophila S2 Gal4-VP16 UAS-luciferase, luminescence, 20 h; Potency, µM (titrated, usually from 53.6 µM), for inactives: top-dose activity, negative = inhibition, actives largely listed as inhibitors; 3.5% of 310,000 active;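 further: Gal4-VP16 expression switched on by copper sulfate through the metallothionein promoter; potency means the concentration at half of the fitted maximal effect; nearly all actives have a fitted effect of over 50% in size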
RORg inh – qHTS for inhibitors of ROR gamma transcriptional activity | Drosophila S2 Gal4-RORgamma UAS-luciferase reporter, 20 h | Potency, µM (series often up to 53.6 µM), inactives show top-dose activity change, negative = inhibition, actives largely listed as inhibitors | 5.4% of 310,000 active; further: potency means the concentration at half of the fitted maximal effect; nearly all actives have a fitted effect of over 60% in size
Target sequence (P51450 whole entry, looked up, the tested form may be a part): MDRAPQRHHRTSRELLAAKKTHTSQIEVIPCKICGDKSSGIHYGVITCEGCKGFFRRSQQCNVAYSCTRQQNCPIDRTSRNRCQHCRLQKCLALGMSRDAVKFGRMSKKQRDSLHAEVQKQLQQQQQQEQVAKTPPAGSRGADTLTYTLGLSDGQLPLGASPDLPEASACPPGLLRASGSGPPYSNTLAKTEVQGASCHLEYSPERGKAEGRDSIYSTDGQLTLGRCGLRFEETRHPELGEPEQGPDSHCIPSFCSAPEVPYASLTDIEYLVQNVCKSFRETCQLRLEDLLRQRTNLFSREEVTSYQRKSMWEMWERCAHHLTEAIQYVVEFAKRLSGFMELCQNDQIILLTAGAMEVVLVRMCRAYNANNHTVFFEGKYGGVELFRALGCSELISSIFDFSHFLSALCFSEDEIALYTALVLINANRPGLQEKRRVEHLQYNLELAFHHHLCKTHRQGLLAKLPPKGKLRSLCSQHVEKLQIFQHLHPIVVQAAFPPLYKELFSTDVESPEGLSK
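Drosophila Schneider cells stably carrying a metallothionein-driven Gal4 DBD–ROR gamma fusion and a UAS-Photinus luciferase reporter were exposed to compound for 1 hr, then induced with copper sulfate (700 uM final) for 20 hr at ambient temperature before luminescence reading.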
Active calls of the source: *; u = inconclusive; x = no result given; [ ] = remark or other dose. Unless noted, the call rests on the fitted dose curve; in most records, active means well fitted curve in the direction sought with a large enough effect; inconclusive means small, poorly fitted or top-dose-only effect, or another doubt; inactive means no such curve, though single readings can be large; an effect the other way counts as inactive or inconclusive. On the % scale 0 is the no-effect control and ±100 the full control effect.

SMILES	TDP1 cell noCPT	IL-1B inflam inh	DT40 TDP1 CPT	ELG1 DNA repair	Gal4-VP16 FLuc	RORg inh
C/C=C(\C)C(=O)OC1[C@H](OC(C)=O)C2(CO)C(CC1(C)C)C1=CCC3C4(C)CCC(O[C@@H]5O[C@H](C(=O)O)[C@@H](O[C@@H]6O[C@H](CO)[C@@H](O)[C@H](O)[C@H]6O)[C@H](O)[C@H]5O[C@H]5O[C@H](CO)[C@@H](O)[C@H](O)[C@H]5O)[C@](C)(CO)C4CCC3(C)[C@]1(C)C[C@H]2O (stereo partly drawn)	15µM*	-105*	12µM*	x	x	x
O=C(NC(=S)N1CCN(c2ccccc2)CC1)c1ccc(S(=O)(=O)N2CCOCC2)cc1	u	-10	u	18µM*	0.63µM*	0.71µM*
c1ccc(Nc2nc(Nc3ccccc3)nc(N3CCNCC3)n2)cc1	u	-71*	u	14%	2%	-19%
Fc1ccc(OCCCCCn2ccnc2)cc1	u	-14	0%	1%	-2%	-21%
COc1ccc(/C=N/NC(=O)c2nnn(-c3nonc3N)c2C)cc1OC	-9%	-4	u	x	x	x
Nc1[nH]c(C(=O)c2ccccc2)c(-c2ccc(F)cc2)c1C(=O)NCc1ccccc1	-1%	0	-1%	x	x	x
COc1ccc(-n2c(=O)[nH]c3cc(C(=O)NCCc4ccc(Cl)cc4)ccc3c2=O)cc1OC	15µM*	12	23µM*	u	-30%	u
Cc1ccc(CC(=O)Nc2ncc([N+](=O)[O-])s2)cc1	u	49	u	u	-15%	38%
O=C(NC1CC(=O)N(c2ccccc2)C1)c1ccc(S(=O)(=O)N2CCCCC2)cc1 (stereo not drawn)	-21%	x	-25%	x	x	x
N=C(N=C(N)N)N1CCc2ccccc21	13µM*	-8	u	2%	-10%	-15%
COc1ccc(C2C(C#N)=C(N)Oc3cc(C)n(Cc4ccncc4)c(=O)c32)cc1 (stereo not drawn)	2.1µM*	-9	4.6µM*	-7%	4%	-3%
COc1ccc(Cl)cc1NC(=O)c1cc(S(=O)(=O)N2CCc3ccccc32)cn1C	-10%	x	1%	x	x	x
COc1ccc(C(=O)C2CCCN(C(=O)c3ccc4nccnc4c3)C2)c(C)c1 (stereo not drawn)	u	0	u	14%	5%	13%
CCOC(=O)c1ccc2c(c1)nc(SCC(=O)N1CCOCC1)n2CC	-20%	-11	12%	-21%	-5%	10%
O=C(N/N=C/c1ccc2cccnc2c1)c1ccco1	u	-19	-20%	u	11µM*	u
Cc1ccc(-c2csc(NC(=O)Cc3ccc(F)cc3)n2)o1	-11%	-65*	-6%	-20%	-6%[10 µM]	11%
CCCCn1c(SCC(=O)Nc2ccc3c(c2)OCO3)nc2c1c(=O)n(C)c(=O)n2C	u	-20	16µM*	u	-22%	u
CCCc1ccc(OCc2ccc(C(=O)N/N=C/c3cccnc3)o2)cc1	-20%	26	-22%	u	-8%	u
COc1cccc(N2CN(CCc3ccccc3)CNC2=S)c1	u	x	6%	0%	u	14µM*
Cc1ccc(Cl)cc1N1CCN(C(=O)C2CCN(c3nnc(-n4cccc4)s3)CC2)CC1	16µM*	-19	u	8.2µM*	11µM*	38%
O=c1nc(-c2ccccc2)c2cc(Cl)ccc2[nH]1	1.3µM*	-19	u	5%	0%	5%
CCn1cc(C(=O)NCc2ccco2)c(=O)c2cc(S(=O)(=O)N3CCC(C)CC3)ccc21	u	-2	u	10µM*	4%	1%
CC(C)Oc1ccc(CSC(=N)N)cc1	-28%	15	-27%	-9%	-8%	-23%
CCCc1cc(NCCN(C)C)n2c(nc3ccccc32)c1C#N	u	-10	-9%	1%	-7%	-19%[1.91 µM]
Cc1ccc(/C=N/NC(=O)c2ccoc2C)o1	-15%	6	-8%	u	23%	-12%
CCN(CC)CCCNC(=O)C1CCN(S(=O)(=O)CC)CC1	-6%	x	-3%	x	x	x
CCCN1C(=O)/C(=C2\SC(N3CCCCC3)=NC2=O)c2ccccc21	18µM*	-55*	u	u	-13%	-20%

High-throughput results deposited in PubChem by National Center for Advancing Translational Sciences (NCATS).
